Test results published in the supplement of paper PMC10849652.
About 8,800 targets were measured; listed, in parts, are those with a hit and a random draw of the rest. About 0.5% of all pairs of compound and target were hits.

What was measured:
Assay in all cases: log2 fold change, soluble protein after heating vs DMSO (PISA); higher = thermal stabilisation; K562 lysate, 10 uM; active = over 0.2 and 3.5 SD of the protein, either way, in both replicates (recomputed)
erlotinib = compound: C#Cc1cccc(Nc2ncnc3cc(OCCOC)c(OCCOC)cc23)c1 [erlotinib]
Procedure, shortened: (§1)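 Pellets of K562 cells were dounce-homogenised in PBS pH 7.4 with 1 mM MgCl2, and the crude extract was held at 1 mg/mL protein for a 30 min treatment with 10 μM compound. Aliquots were heated for 3 min over 48°C-58°C and pooled before NP-40 was added to 0.5% at 4°C. The supernatant from 21,000xg for 90 min was quantified by TMTpro 16plex LC-MS/MS with channel sums equalised. Values are reported from duplicates as log-two fold change in thermal stability relative to solvent controls.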

[1] = compound: C/C(=N\NC(=O)C1=CC(=CC=C1)S(=O)(=O)N2CCOCC2)/C3=C(C=CC(=C3)Cl)O
Procedure, shortened: as §1

[2] = compound: C1=CC(=CC=C1C2=NC3=C(N2)C=C(C=C3)C(=O)N)OC4=CC=C(C=C4)Cl
Procedure, shortened: as §1

[3] = compound: C1=CC2=C(C=CC(=C2)/C=C\3/C(=O)NC(=NCC4=CC=CS4)S3)N=C1
Procedure, shortened: as §1

[4] = compound: C1=CC2=NC=CN=C2C=C1/C=C/3\C(=O)NC(=O)S3
Procedure, shortened: as §1

[5] = compound: C1=CC=C(C=C1)C2=NC(=C(N2)C3=CC=NC=C3)C4=CC(=C(C=C4)Cl)O
Procedure, shortened: as §1

[6] = compound: C1=CC=C2C(=C1)C3=NNC4=CC=CC(=C43)C2=O
Procedure, shortened: as §1

[7] = compound: C1CCN(C1)C(=O)NC2=CC=CC(=C2)NC3=NC=C(C(=N3)NCCC4=CN=CN4)Br
Procedure, shortened: as §1

[8] = compound: C1CN(CCC1(CC2=CC=C(C=C2)Cl)N)C3=NC=NC4=C3C=CN4
Procedure, shortened: as §1

IRAK-1-4 Inhibitor I = compound: C1COCCN1CCN2C3=CC=CC=C3N=C2NC(=O)C4=CC(=CC=C4)[N+](=O)[O-] [IRAK-1-4 Inhibitor I]
Procedure, shortened: as §1

ibrutinib = compound: C=CC(=O)N1CCC[C@@H](n2nc(-c3ccc(Oc4ccccc4)cc3)c3c(N)ncnc32)C1 [ibrutinib]
Procedure, shortened: as §1

[9] = compound: CC(=O)c1cnc2ccc(-c3cc(Cl)c(O)c(Cl)c3)nc2c1N[C@H]1CC[C@H](CN(C)C)CC1
Procedure, shortened: as §1

ralimetinib = compound: CC(C)(C)Cn1c(N)nc2ccc(-c3[nH]c(C(C)(C)C)nc3-c3ccc(F)cc3)nc21 [ralimetinib]
Procedure, shortened: as §1

[10] = compound: CC(C)(O)CC(=O)NCCn1ccc2ncnc(Nc3ccc(Oc4cccc(C(F)(F)F)c4)c(Cl)c3)c21
Procedure, shortened: as §1

[11] = compound: CC(C)C1=C2N=C(C=C(N2N=C1)NCC3=CC=CC=C3)NCCCCCCN
Procedure, shortened: as §1

[12] = compound: CC1=C(C(CC(=O)N1)C2=CC=C(C=C2)C(F)(F)F)C(=O)NC3=C(C=C4C(=C3)C=NN4)F
Procedure, shortened: as §1

[13] = compound: CC1=C(C2=C(C=C1)C(=O)C3=CC=CC=C3N2CCCN)C
Procedure, shortened: as §1

[14] = compound: CC1=C(C=C(C=C1)NC(=O)C2=CC(=CC=C2)C(C)(C)C#N)NC3=CC4=C(C=C3)N=CN(C4=O)C
Procedure, shortened: as §1

[15] = compound: CC1=C(C=C(C=C1)NC(=O)C2=CC(=CC=C2)N(C)C)NC(=O)C3=CC=C(C=C3)O
Procedure, shortened: as §1

[16] = compound: CC1=CC=C(C=C1)SC2=C3C=C(SC3=CN=C2)C(=O)N
Procedure, shortened: as §1

Measured: log2 fold change

LZTR1 (UniProt Q8N653)
Chain of UniProt Q8N653 (Q8N653 whole entry, looked up): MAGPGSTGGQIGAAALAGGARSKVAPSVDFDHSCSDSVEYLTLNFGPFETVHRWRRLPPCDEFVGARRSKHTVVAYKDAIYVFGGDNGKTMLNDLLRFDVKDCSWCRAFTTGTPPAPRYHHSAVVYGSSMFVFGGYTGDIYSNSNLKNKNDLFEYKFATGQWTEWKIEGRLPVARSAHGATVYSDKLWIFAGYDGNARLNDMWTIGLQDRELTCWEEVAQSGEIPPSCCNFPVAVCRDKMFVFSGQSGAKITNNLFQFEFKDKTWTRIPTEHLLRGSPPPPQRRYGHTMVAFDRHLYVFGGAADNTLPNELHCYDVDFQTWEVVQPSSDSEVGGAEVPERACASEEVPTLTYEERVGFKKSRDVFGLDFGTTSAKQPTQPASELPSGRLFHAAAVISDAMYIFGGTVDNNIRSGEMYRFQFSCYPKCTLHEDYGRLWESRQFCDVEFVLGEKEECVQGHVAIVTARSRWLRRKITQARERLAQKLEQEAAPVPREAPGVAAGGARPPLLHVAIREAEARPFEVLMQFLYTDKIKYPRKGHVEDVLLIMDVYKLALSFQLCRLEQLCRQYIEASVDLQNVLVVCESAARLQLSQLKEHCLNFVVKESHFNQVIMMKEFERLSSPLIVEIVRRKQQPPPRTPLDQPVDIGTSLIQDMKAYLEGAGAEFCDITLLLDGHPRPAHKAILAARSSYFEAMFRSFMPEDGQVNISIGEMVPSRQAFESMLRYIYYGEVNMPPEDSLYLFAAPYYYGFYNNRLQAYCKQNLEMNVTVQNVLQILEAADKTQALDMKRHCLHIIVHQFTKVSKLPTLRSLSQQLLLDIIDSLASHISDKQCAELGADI
inactive: erlotinib 0.051 | [1] 0.099 | [2] -0.018 | [3] -0.015 | [4] 0.022 | [5] -0.005 | [6] -0.071 | [7] 0.066 | [8] 0.106 | IRAK-1-4 Inhibitor I 0.08 | ibrutinib -0.074 | [9] -0.441 | ralimetinib -0.023 | [10] 0.102 | [11] 0.009 | [12] 0.048 | [13] -0.014 | [14] -0.001 | [15] 0.113 | [16] 0.041

MAP4K4 isoform 3 (UniProt O95819)
Chain of UniProt O95819 (O95819 whole entry, looked up): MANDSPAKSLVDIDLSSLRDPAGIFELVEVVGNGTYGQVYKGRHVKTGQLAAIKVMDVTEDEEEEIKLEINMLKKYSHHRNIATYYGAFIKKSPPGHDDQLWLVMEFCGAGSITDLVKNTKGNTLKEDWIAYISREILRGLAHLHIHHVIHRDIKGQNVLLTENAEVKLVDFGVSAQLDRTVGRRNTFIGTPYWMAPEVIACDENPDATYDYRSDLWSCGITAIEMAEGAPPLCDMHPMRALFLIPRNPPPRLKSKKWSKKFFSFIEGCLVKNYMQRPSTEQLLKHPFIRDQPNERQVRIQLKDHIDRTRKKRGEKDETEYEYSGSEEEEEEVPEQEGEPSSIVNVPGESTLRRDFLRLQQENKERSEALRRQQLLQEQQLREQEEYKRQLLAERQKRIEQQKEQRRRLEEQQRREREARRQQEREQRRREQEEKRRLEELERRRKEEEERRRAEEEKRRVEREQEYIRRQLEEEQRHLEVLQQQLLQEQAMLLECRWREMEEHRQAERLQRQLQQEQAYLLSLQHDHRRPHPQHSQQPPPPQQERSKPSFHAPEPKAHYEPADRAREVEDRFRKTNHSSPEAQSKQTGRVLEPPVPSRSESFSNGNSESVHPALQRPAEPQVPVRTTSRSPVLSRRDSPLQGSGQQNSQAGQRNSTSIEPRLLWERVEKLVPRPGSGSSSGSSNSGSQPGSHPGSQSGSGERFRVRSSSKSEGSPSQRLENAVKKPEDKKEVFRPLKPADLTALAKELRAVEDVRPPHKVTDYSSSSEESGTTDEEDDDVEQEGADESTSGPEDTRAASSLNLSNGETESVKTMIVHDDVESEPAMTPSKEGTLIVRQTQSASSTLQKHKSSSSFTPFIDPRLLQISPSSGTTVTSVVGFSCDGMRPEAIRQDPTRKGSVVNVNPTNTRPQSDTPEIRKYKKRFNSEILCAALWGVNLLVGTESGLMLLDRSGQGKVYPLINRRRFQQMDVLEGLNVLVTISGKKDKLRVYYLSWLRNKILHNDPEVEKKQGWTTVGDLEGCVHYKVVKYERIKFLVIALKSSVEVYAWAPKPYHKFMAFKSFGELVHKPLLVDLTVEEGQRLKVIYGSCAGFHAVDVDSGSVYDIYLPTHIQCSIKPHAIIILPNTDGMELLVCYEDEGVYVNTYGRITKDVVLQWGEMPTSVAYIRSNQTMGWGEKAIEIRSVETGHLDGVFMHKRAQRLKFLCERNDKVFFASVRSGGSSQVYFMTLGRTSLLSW
inactive: erlotinib -0.003 | [1] -0.025 | [2] 0.099 | [3] 0.038 | [4] -0.027 | [5] -0.093 | [6] -0.077 | [7] 0.008 | [8] -0.011 | IRAK-1-4 Inhibitor I 0.059 | ibrutinib -0.052 | [9] -0.021 | ralimetinib -0.065 | [10] -0.002 | [11] 0.046 | [12] 0.067 | [13] -0.042 | [14] -0.022 | [15] 0.062 | [16] -0.056

MAP2K4 isoform 2 (UniProt P45985)
inactive: erlotinib 0.035 | [1] -0.069 | [2] -0.035 | [3] -0.003 | [4] -0.001 | [5] 0.06 | [6] 0.283 | [7] 0.039 | [8] -0.058 | IRAK-1-4 Inhibitor I 0.048 | ibrutinib 0.051 | [9] 0.316 | ralimetinib -0.029 | [10] -0.015 | [11] 0.042 | [12] -0.008 | [13] 0.006 | [14] -0.055 | [15] 0.033 | [16] -0.045

KNOP1 (UniProt Q1ED39)
inactive: erlotinib -0.018 | [1] -0.011 | [2] -0.006 | [3] -0.176 | [4] 0.019 | [5] 0.008 | [6] 0.109 | [7] -0.128 | [8] 0.118 | IRAK-1-4 Inhibitor I 0.123 | ibrutinib -0.079 | [9] -0.096 | ralimetinib -0.096 | [10] -0.133 | [11] -0.031 | [12] 0.052 | [13] -0.114 | [14] 0.155 | [15] -0.033 | [16] -0.118

MPP1 (UniProt Q00013)
inactive: erlotinib 0.014 | [1] 0.017 | [2] -0.007 | [3] -0.008 | [4] -0.025 | [5] 0.014 | [6] -0.014 | [7] 0.003 | [8] 0.018 | IRAK-1-4 Inhibitor I -0.007 | ibrutinib 0.035 | [9] 0.011 | ralimetinib -0.01 | [10] -0.002 | [11] 0.02 | [12] -0.019 | [13] 0.018 | [14] 0.022 | [15] 0.012 | [16] -0.004

MMS19 isoform 8 (UniProt Q96T76)
Chain of UniProt Q96T76 (Q96T76 whole entry, looked up): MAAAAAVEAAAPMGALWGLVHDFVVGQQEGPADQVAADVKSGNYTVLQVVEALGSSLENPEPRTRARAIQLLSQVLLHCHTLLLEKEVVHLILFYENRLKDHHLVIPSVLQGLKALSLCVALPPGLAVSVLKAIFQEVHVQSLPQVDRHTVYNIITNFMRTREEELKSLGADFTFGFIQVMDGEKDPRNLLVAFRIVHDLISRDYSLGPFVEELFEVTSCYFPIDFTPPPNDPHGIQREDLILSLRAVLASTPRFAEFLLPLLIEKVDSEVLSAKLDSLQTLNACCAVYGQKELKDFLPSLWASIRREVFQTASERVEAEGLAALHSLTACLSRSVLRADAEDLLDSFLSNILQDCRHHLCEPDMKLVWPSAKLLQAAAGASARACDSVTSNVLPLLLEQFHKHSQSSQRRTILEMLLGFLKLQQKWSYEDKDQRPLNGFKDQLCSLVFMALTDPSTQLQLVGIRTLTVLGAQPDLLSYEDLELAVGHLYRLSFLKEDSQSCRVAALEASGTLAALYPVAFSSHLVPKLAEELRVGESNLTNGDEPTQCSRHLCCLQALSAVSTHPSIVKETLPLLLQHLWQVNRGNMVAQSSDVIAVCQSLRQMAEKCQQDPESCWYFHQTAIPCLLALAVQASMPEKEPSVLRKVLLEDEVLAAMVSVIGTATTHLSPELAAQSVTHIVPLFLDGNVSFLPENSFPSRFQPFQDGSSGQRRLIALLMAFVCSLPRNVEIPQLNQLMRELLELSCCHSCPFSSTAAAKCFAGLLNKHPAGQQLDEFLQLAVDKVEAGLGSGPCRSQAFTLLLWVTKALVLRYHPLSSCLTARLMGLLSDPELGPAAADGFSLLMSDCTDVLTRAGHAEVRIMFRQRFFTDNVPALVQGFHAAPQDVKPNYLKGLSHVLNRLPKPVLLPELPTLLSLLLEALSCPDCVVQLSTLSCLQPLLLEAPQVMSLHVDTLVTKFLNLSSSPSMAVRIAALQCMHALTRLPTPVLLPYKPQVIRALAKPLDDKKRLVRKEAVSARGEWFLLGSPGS
inactive: erlotinib 0.026 | [1] -0.019 | [2] -0.016 | [3] -0.02 | [4] -0.009 | [5] 0.011 | [6] -0.099 | [7] 0.01 | [8] 0.034 | IRAK-1-4 Inhibitor I 0.004 | ibrutinib -0.023 | [9] -0.011 | ralimetinib 0.022 | [10] -0.02 | [11] -0.041 | [12] 0.006 | [13] -0.018 | [14] 0.013 | [15] 0.055 | [16] 0.004

MARK3 (UniProt P27448)
inactive: erlotinib 0.089 | [1] -0.074 | [2] -0.007 | [3] 0.07 | [4] -0.051 | [5] 0.016 | [6] -0.218 | [7] -0.213 | [8] -0.023 | IRAK-1-4 Inhibitor I -0.035 | ibrutinib 0.03 | [9] -0.081 | ralimetinib 0.028 | [10] -0.016 | [11] 0.041 | [12] 0.005 | [13] -0.009 | [14] 0.075 | [15] 0.016 | [16] 0

LUZP1 (UniProt Q86V48)
inactive: erlotinib -0.074 | [1] -0.06 | [2] -0.033 | [3] 0.027 | [4] -0.028 | [5] -0.009 | [6] 0.031 | [7] -0.009 | [8] 0.009 | IRAK-1-4 Inhibitor I 0.085 | ibrutinib 0.002 | [9] -0.002 | ralimetinib 0.003 | [10] -0.012 | [11] 0.016 | [12] -0.006 | [13] 0.012 | [14] 0.011 | [15] -0.002 | [16] 0.017

KIFC1 (UniProt Q9BW19)
Chain of UniProt Q9BW19 (Q9BW19 whole entry, looked up): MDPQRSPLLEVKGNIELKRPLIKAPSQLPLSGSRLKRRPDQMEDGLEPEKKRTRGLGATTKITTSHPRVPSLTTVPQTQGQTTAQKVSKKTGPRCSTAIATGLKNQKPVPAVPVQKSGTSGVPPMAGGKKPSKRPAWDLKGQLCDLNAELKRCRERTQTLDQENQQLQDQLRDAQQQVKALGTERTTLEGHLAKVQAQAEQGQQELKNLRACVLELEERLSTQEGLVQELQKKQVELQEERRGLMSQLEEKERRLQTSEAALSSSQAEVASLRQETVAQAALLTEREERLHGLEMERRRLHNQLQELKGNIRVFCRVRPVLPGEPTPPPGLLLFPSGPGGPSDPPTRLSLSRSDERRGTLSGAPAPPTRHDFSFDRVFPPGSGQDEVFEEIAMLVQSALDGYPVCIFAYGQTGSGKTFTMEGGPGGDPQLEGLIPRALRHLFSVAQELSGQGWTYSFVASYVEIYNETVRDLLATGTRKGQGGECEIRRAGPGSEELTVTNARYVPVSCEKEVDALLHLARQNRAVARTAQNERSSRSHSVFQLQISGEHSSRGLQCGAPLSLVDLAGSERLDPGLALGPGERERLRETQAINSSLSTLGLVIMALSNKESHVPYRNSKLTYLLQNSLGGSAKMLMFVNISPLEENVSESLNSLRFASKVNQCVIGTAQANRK
inactive: erlotinib 0.003 | [1] 0.061 | [2] 0.011 | [3] -0.002 | [4] -0.048 | [5] 0.011 | [6] -0.012 | [7] -0.009 | [8] 0.025 | IRAK-1-4 Inhibitor I -0.023 | ibrutinib 0.021 | [9] -0.002 | ralimetinib -0.025 | [10] 0.007 | [11] -0.012 | [12] -0.009 | [13] 0.004 | [14] 0.002 | [15] 0.011 | [16] 0.002

KLC4 isoform 3 (UniProt Q9NSK0)
inactive: erlotinib 0 | [1] -0.017 | [2] 0.05 | [3] 0 | [4] 0 | [5] 0.018 | [6] -0.029 | [7] -0.056 | [8] 0.007 | IRAK-1-4 Inhibitor I -0.021 | ibrutinib -0.007 | [9] 0.012 | ralimetinib 0.008 | [10] -0.023 | [11] -0.024 | [12] -0.018 | [13] 0.009 | [14] 0.019 | [15] -0.001 | [16] 0.003

LDAH isoform 2 (UniProt Q9H6V9)
Chain of UniProt Q9H6V9 (Q9H6V9 whole entry, looked up): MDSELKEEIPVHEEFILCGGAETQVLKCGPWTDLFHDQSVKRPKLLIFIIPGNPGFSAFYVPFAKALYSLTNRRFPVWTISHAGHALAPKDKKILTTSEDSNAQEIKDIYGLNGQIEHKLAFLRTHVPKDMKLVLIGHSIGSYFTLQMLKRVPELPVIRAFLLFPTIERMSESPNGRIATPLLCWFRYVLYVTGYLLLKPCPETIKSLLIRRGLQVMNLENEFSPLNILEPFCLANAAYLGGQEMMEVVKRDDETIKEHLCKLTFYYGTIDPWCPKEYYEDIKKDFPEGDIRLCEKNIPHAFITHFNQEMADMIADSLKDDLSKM
inactive: erlotinib -0.017 | [1] -0.015 | [2] -0.057 | [3] -0.023 | [4] 0.005 | [5] -0.01 | [6] -0.021 | [7] -0.032 | [8] 0 | IRAK-1-4 Inhibitor I 0.029 | ibrutinib 0.015 | [9] 0.021 | ralimetinib 0.029 | [10] 0.097 | [11] -0.018 | [12] 0.006 | [13] 0.029 | [14] 0.007 | [15] 0 | [16] 0.014

MLST8 (UniProt Q9BVC4)
inactive: erlotinib 0.038 | [1] 0.008 | [2] -0.041 | [3] 0.015 | [4] 0.012 | [5] 0.015 | [6] 0.002 | [7] -0.091 | [8] 0.033 | IRAK-1-4 Inhibitor I -0.001 | ibrutinib 0 | [9] 0.011 | ralimetinib -0.038 | [10] 0.021 | [11] 0.063 | [12] -0.042 | [13] -0.021 | [14] -0.003 | [15] 0.044 | [16] 0.023

KIF4B (UniProt Q2VIQ3)
inactive: erlotinib -0.018 | [1] -0.035 | [2] -0.017 | [3] 0.032 | [4] -0.005 | [5] 0.034 | [6] 0.004 | [7] -0.003 | [8] -0.027 | IRAK-1-4 Inhibitor I -0.061 | ibrutinib 0.027 | [9] 0.005 | ralimetinib 0.004 | [10] -0.03 | [11] 0.013 | [12] 0.04 | [13] -0.018 | [14] 0.01 | [15] 0.002 | [16] -0.036

KIF2C (UniProt Q99661)
Chain of UniProt Q99661 (Q99661 whole entry, looked up): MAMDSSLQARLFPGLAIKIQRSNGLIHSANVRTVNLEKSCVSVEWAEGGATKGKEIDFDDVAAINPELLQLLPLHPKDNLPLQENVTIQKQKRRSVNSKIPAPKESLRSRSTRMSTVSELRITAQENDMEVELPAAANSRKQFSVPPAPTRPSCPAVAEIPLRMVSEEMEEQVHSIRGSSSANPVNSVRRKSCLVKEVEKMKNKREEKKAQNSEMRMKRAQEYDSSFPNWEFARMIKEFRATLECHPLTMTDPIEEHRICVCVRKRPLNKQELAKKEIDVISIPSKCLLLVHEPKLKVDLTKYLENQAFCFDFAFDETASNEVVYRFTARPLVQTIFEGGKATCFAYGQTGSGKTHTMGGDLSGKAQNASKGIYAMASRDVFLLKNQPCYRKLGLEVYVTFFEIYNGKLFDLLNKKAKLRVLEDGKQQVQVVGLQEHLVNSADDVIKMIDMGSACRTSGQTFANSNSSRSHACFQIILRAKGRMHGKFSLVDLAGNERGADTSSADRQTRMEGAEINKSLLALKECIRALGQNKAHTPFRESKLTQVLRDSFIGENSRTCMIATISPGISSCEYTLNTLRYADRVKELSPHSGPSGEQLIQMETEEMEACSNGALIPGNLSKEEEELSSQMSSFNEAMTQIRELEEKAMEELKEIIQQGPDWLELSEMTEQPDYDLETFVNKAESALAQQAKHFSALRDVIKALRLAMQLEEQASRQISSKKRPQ
inactive: erlotinib 0.019 | [1] 0.033 | [2] -0.008 | [3] -0.01 | [4] -0.008 | [5] 0.002 | [6] -0.033 | [7] 0.015 | [8] -0.006 | IRAK-1-4 Inhibitor I -0.019 | ibrutinib 0.004 | [9] 0.014 | ralimetinib 0.048 | [10] 0.025 | [11] -0.014 | [12] -0.005 | [13] -0.004 | [14] 0.004 | [15] 0.039 | [16] 0.016

LYRM4 (UniProt Q9HD34)
Chain of UniProt Q9HD34 (Q9HD34 whole entry, looked up): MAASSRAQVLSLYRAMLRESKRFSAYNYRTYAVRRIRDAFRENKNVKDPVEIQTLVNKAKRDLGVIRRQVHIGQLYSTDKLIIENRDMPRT
inactive: erlotinib -0.009 | [1] 0.016 | [2] 0.02 | [3] -0.117 | [4] -0.017 | [5] -0.011 | [6] -0.002 | [7] -0.02 | [8] 0.06 | IRAK-1-4 Inhibitor I 0.005 | ibrutinib 0.015 | [9] 0.034 | ralimetinib -0.036 | [10] -0.042 | [11] 0.017 | [12] 0.017 | [13] -0.027 | [14] 0.109 | [15] -0.034 | [16] -0.009

LSG1 (UniProt Q9H089)
inactive: erlotinib 0.044 | [1] 0.036 | [2] -0.059 | [3] -0.136 | [4] -0.021 | [5] 0 | [6] -0.114 | [7] -0.031 | [8] 0.103 | IRAK-1-4 Inhibitor I -0.048 | ibrutinib -0.083 | [9] -0.033 | ralimetinib 0.026 | [10] 0.052 | [11] 0.032 | [12] 0.004 | [13] -0.187 | [14] 0.012 | [15] 0.013 | [16] 0.031
